Data published in PubChem BioAssay.
Entries with a potency or affinity are not part of this list. Inconclusive results are not listed. Calls of active or inactive are those of the source.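 How the source made its calls, unless noted: active means signal drop whose fitted half-maximal concentration is at most twice the top valid dose, in every test run; inconclusive means mixed calls across runs, poor fit, or flat 30 to 70% inhibition; inactive means wrong direction, flat within 30%, or potency beyond limit.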

What was measured:
[1] = RMG-1 ovarian cancer cell viability loss – cherry-pick, dose response (AID 687029);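 further: cells exposed to compound for 96 hours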
[2] = IOSE-T80 viability loss, PAX8-independent line – cell-based, cherry-pick, selectivity assay for PAX8 inhibitor project, dose response (AID 687032;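 active means fitted half-maximal concentration for viability loss no higher than twice the top valid dose, in every repeat run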;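 further: cells exposed to compound for 96 h before reading; 0% = neutral control wells and -100% = 2 µM mitoxantrone kill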)
[3] = CMV-driven luciferase expression suppression in HEK293 – cell-based, luminescence, dry powder, counter-screen for Pax8 inhibitor project, dose response (AID 743020;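 active means signal-lowering compounds whose fitted half-maximal concentration is at or below twice the top tested dose in every run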;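 further: HEK293 cells stably expressing the CMV luciferase reporter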)
[4] = general cell-killing toxicity readout – plate reader, dry powder samples, cytotoxicity control for PAX8 inhibitor project, dose response (AID 743021; call rule not given here)

Measured: activity change, negative = inhibition

CC(C)N(CC(=O)Nc1ccc(Cl)cc1C(F)(F)F)C(=O)CCl
inactive: [1] | [2] | [3]

COc1cccc(/C=N/Nc2cc(C)nc(-c3ccccc3O)n2)c1O
inactive: [1] | [2] | [3]

CC1(C)CC(=O)C=C(C#CC2(O)CCCCC2)C1
inactive: [1] | [2] | [3]

Cc1nn(-c2nc3ccccc3[nH]2)c(=O)c2ccccc12
inactive: [1] | [2] | [3]

O=C(O)c1ccc(N/N=C/c2ccc3nccnc3c2)cc1
inactive: [1] | [2] | [3]

CC(C)CN1CCN(C(=O)COC(=O)c2ccc(S(C)(=O)=O)c([N+](=O)[O-])c2)CC1
inactive: [1] | [2] | [3]

C=C1CC(Cn2cc(Br)c(=O)[nH]c2=O)(c2ccc(-c3ccccc3)cc2)OC1=O (stereo not drawn)
inactive: [1] | [2] | [3]

O=C(CC1SC(=Nc2cccc3ccccc23)N(Cc2ccccn2)C1=O)Nc1ccccc1Br (stereo not drawn)
inactive: [1] | [2] | [3]

COC(=O)[C@@H]1Cc2c([nH]c3ccccc23)C(C)(C)N1C(=O)CCl
inactive: [1] | [2] | [3]

Cc1cccc(N(Cc2ccccc2)C(=O)CCl)c1
inactive: [1] | [2] | [3]

CN(C[C@H]1N[C@@H](CO)[C@@H]1c1ccc(C2=CCCC2)cc1)C(=O)c1ccncc1
inactive: [1] | [2] | [3]

CC[C@@H](C(=O)[C@@H](C)[C@@H](O)[C@H](C)CCc1ccc(C)c(O)c1C(=O)O)[C@H]1O[C@](CC)([C@H]2CC[C@](O)(CC)[C@H](C)O2)C[C@@H]1C
inactive: [1] | [2] | [3]

COc1ccc(C#Cc2ccc([C@@H]3[C@H](CO)N4CCCCN(C(=O)Nc5cccc(F)c5)C[C@@H]34)cc2)cc1
inactive: [1] | [2] | [3]

COC(=O)C1=C(SC)N(c2ccccc2)C(c2ccccc2)CC1=O (stereo not drawn)
inactive: [1] | [2] | [3]

O=S(=O)(c1ccc2c(c1)C(=NO)c1cc(S(=O)(=O)N3CCCCC3)ccc1-2)N1CCCCC1
inactive: [1] | [2] | [3]

O=C(Nc1cccc(NC(=O)c2ccc([N+](=O)[O-])o2)c1)c1ccco1
inactive: [1] | [2] | [3]

O=C1C=CC(=O)c2c(O)c(N3CCN(CCOCCO)CC3)c(Br)c(O)c21
inactive: [1] | [2] | [3]

COC(=O)C1=C(C)N(Cc2cccc(C(F)(F)F)c2)C(=NCC2CC2)NC1c1cccc(C(F)(F)F)c1 (stereo not drawn)
inactive: [1] | [2] | [3]

CS(=O)(=O)c1ccc(C(=O)OCC(=O)N2CCN(CCC3CCCCC3)CC2)cc1[N+](=O)[O-]
inactive: [1] | [2] | [3]

Cc1cc(N/N=C/c2ccc(O)c(C)c2O)nc(-c2ccccc2O)n1
inactive: [1] | [2] | [3]

CCOc1ccccc1NC(=O)c1nc(S(=O)(=O)Cc2ccccc2)ncc1Cl
inactive: [1] | [2] | [3]

COc1ccc(C(C(=O)NC2CCCCC2)N(C(=O)CCl)c2cccc(Cl)c2)cc1 (stereo not drawn)
inactive: [1] | [2] | [3]

COc1ccc(C(C(=O)NC2CCCCC2)N(C(=O)CCl)c2ccc(C)cc2)cc1 (stereo not drawn)
inactive: [1] | [2] | [3]

O=C(NC1CCCCC1)C(c1cccnc1)N(C(=O)CCl)c1ccccc1Cl (stereo not drawn)
inactive: [1] | [2] | [3]

COc1cccc(/C=N/Nc2ccc(C(=O)O)cc2)c1O
inactive: [1] | [2] | [3]

CCN1CCN(Cc2ccc(NC(=O)c3cc(NC(=O)c4cncc(-c5ccc(C#N)cc5)c4)cc(OC)c3)cc2C(F)(F)F)CC1
inactive: [1] | [2] | [3]

COc1ccccc1C#Cc1ccc([C@H]2[C@@H](CO)N(C(=O)C3CCCCC3)[C@H]2C#N)cc1
inactive: [1] | [2] | [3]

COc1ccccc1-c1ccc(OCCCN2CCC(C(O)(c3ccccc3)c3ccccc3)CC2)cc1
inactive: [1] | [2] | [3]

C=C1CCc2c([nH]c3ccc(OCC(C)C)cc23)C1=O
inactive: [1] | [2] | [3]

O=C(NC1=CC(=O)c2ccccc2C1=O)c1ccccc1
inactive: [1] | [2] | [3]

C#CCN(C[C@@H]1[C@@H](OC(=O)NCCCCCC)[C@@H](OC(=O)NCCCCCC)Cn2c(=O)ccc(=O)n21)S(=O)(=O)c1ccc(C)cc1
inactive: [1] | [2] | [3]

CN(C[C@H]1N[C@@H](CO)[C@@H]1c1ccc(C2=CCCC2)cc1)C(=O)c1ccc(F)cc1
inactive: [1] | [2] | [3] 0.4% [at 8 µM]

O=C(OCc1ccccc1)N(CCCCN(CCCNCc1ccccc1)C(=O)OCc1ccccc1)CCCNCc1ccccc1
inactive: [1] | [2] | [3]

CCOC(=O)Nc1ccc2c(c1)N(C(=O)CCCl)c1ccccc1[S@]2=O
inactive: all assays above

COc1cccc(/C=C2/Sc3ccc(C(=O)NCCN4CCCCCC4)cc3NC2=O)c1
inactive: [1] | [2] | [3]

CN(CCc1cn[nH]c1)Cc1nc(C(c2ccccc2)c2ccccc2)no1
inactive: all assays above

FC(F)(F)c1nnc2c(Sc3ccccc3)nc3ccc(Cl)cc3n12
inactive: all assays above

O=C(CN1C(=O)c2ccccc2S1(=O)=O)N1CCc2ccccc21
inactive: all assays above

CN(C)N=Nc1nc[nH]c1C(N)=O
inactive: all assays above

C[C@H](O)C#Cc1ccc2c(c1)O[C@H](CN(C)Cc1ccc(-c3ccccc3)cc1)[C@@H](C)CN([C@@H](C)CO)S2(=O)=O
inactive: all assays above

Cc1[nH]nc2nc(SCC(=O)NC3CCCCC3)n(-c3ccc(Br)cc3)c(=N)c12
inactive: all assays above

C=CC(=O)N1C/C(=C/c2ccc(Cl)cc2)C(=O)/C(=C\c2ccc(Cl)cc2)C1
inactive: all assays above

Cc1cccc(NCc2ccc(O)c3ncccc23)c1C
inactive: all assays above
